Assay results taken from ChEMBL document CHEMBL3988442, “University of Dundee, Small-Polar-MMV Screening Library” (2021).
Screen size: about 66,000 compounds; about 960 (1.5%) showed an effect of 50% or more. Shown is part of a subset that was picked to be rich in strong results.

System: Trypanosoma brucei
Experiment: Trypanosoma brucei 72 hour study
Assay type: functional, organism-based
Design: scale not given: in the data most compounds retested in dose-response had high values

Cc1cccc(N2CCC3(CCCN(C(=O)c4cccnc4)C3)CC2)n1.O=C(O)C(F)(F)F.O=C(O)C(F)(F)F
Percent Effect (30 µM, 30.03 µM): -24.82%

Cn1ncc2c(N3CC(N4CCCCC4)C3)nc(C3CCCC3)nc21
Percent Effect (30 µM, 30.03 µM): -31.56%

Cc1sc2c(C3CCCNC3)nc(Nc3cccc(F)c3)n2c1C.Cl (stereo unspecified)
Percent Effect (30.3 µM, […]): 100.1%

COc1ccc(-c2cc(C3CCNCC3)nc(C)n2)cc1.Cl
Percent Effect (30.3 µM, […]): 0.4357%

COc1cc(-c2nc3c([nH]2)CCCNC3=O)ccc1O
Percent Effect (30 µM, 30.03 µM): 4.773%

COCC(=O)N1CCC2(CC1)CN(c1ncccn1)CCO2
Percent Effect (30.3 µM, […]): -22.4%

O=C(COC[C@@]12CCC[C@@H]1CN(C1CCC1)C2)N1CCCC1.O=C(O)C(F)(F)F
Percent Effect (30.3 µM, […]): -61.71%

Cc1ccc(-c2nc(CNS(=O)(=O)N(C)C)[nH]c2-c2ccccn2)cc1
Percent Effect (30 µM, 30.03 µM): -19.21%

CC(NC(=O)NCc1cc(Br)cs1)c1ccccn1 (stereo unspecified)
Percent Effect (10 µM): -58.94%

COc1ccc(CN2CCC(c3nnc(-c4scnc4C)o3)CC2)cc1
Percent Effect (30.3 µM, […]): 3.062%

CCCn1cc(-c2ccnc(NC3CCc4ccccc4C3)n2)c(C)n1 (stereo unspecified)
Percent Effect (30 µM, 30.03 µM): 2.067%

CCCn1ncc(-c2ccnc(NC3CCSC3)n2)c1C (stereo unspecified)
Percent Effect (30.3 µM, […]): 99.54%

CCCn1ncc(-c2ccnc(NC3CCCc4ccccc43)n2)c1C (stereo unspecified)
Percent Effect (30 µM, 30.03 µM): 93.43%

CCCn1cc(-c2ccnc(NC3CCCc4ccccc43)n2)c(C)n1 (stereo unspecified)
Percent Effect (30 µM, 30.03 µM): 15.8%

CCCn1ncc(-c2ccnc(N[C@@H]3C[C@@H]4CC[C@H]3C4)n2)c1C
Percent Effect (30.3 µM, […]): 89.15%

Cn1ncc2c(N[C@@H]3C[C@@H]4CC[C@H]3C4)nc(-c3ccncc3)nc21
Percent Effect (30.3 µM, […]): -15.13%

CCc1cc(N[C@@H]2C[C@H]3CC[C@@H]2C3)n2nccc2n1
Percent Effect (30 µM, 30.03 µM): 24.99%

CCCn1ncc(-c2ccnc(NC3CC(C)(C)NC(C)(C)C3)n2)c1C
Percent Effect (30.3 µM, […]): 25.37%

CCCn1cc(-c2ccnc(NC3CCc4ccccc43)n2)c(C)n1 (stereo unspecified)
Percent Effect (30 µM, 30.03 µM): 34.15%

Cc1ccc(C(=O)N2CCC3(CCN3c3ncccn3)C2)cn1.O=C(O)C(F)(F)F (stereo unspecified)
Percent Effect (30 µM, 30.03 µM): -27.47%

COC(=O)CCN(C)C(=O)c1csc(Cc2ccccc2F)n1
Percent Effect (30 µM, 30.03 µM): -48.33%

O=C(O)C(F)(F)F.O=C(c1ccccc1)N1CCC2(CCCN2c2ncccn2)CC1
Percent Effect (30 µM, 30.03 µM): -3.287%

Oc1cccc(CN2C[C@H]3CC[C@@H]2CN(Cc2ccc(F)cc2)C3)c1
Percent Effect (30.3 µM, […]): 102.6%

CCCN1C[C@H]2CC[C@@H]1CN(Cc1cccc(O)c1)C2
Percent Effect (30.3 µM, […]): -137.4%

Cc1nnsc1CN1C[C@H]2CC[C@@H]1CN(Cc1ccc(F)cc1)C2
Percent Effect (30 µM, 30.03 µM): -34.67%

Cc1ccc(CN2CCc3nnc(COCCN(C)C)n3CC2)o1.O=C(O)C(F)(F)F.O=C(O)C(F)(F)F
Percent Effect (30.3 µM, […]): -5.489%

Cc1ccc2c(n1)N(CC1CC1)CCN(Cc1cnn(C)c1)C2
Percent Effect (30.3 µM, […]): -21.1%

CN1CCCN(c2nccc(-c3cncnc3C3CCCCC3)n2)CC1
Percent Effect (30.3 µM, […]): -3.717%

CN1CCCN(c2nccc(-c3cc(C(=O)O)ccn3)n2)CC1
Percent Effect (30 µM, 30.03 µM): -37.76%

CN1CCCN(c2nccc(-c3c[nH]nc3-c3ccncc3)n2)CC1
Percent Effect (30.3 µM, […]): 10.61%

Nc1nccc(-c2c[nH]nc2C2CCCCC2)n1
Percent Effect (30 µM, 30.03 µM): 44.22%

CN1CCN(c2nccc(-c3cncnc3C3CCCCC3)n2)CC1
Percent Effect (30.3 µM, […]): -9.341%

NC(=O)C1CCN(c2nccc(-c3c[nH]nc3C3CCCCC3)n2)CC1
Percent Effect (30.3 µM, […]): 100.2%

c1cc(-c2cn3nccc3nc2C2CCCCC2)nc(N2CCCC2)n1
Percent Effect (30.3 µM, […]): 41.66%

Cc1ccnc(N2CCC(C(N)=O)CC2)n1
Percent Effect (30.3 µM, […]): -17.59%

NC(=O)[C@H]1CCCN(c2nccc(-c3c[nH]nc3-c3cccnc3)n2)C1
Percent Effect (30.3 µM, […]): -17.38%

CN1CCCN(c2nccc(-c3c[nH]nc3C3CCCCC3)n2)CC1
Percent Effect (30 µM, 30.03 µM): 98.42%

c1cc(-c2c[nH]nc2C2CCCCC2)nc(N2CCCCCC2)n1
Percent Effect (30.3 µM, […]): 99.82%

CN1CCCN(c2nccc(-c3c[nH]c4ccc(Br)cc34)n2)CC1
Percent Effect (30.3 µM, […]): 99.21%

Cc1nnsc1C(=O)N1CCCC(n2nnc3cc(F)ccc32)C1 (stereo unspecified)
Percent Effect (30.3 µM, […]): 2.47%

CC1COCCN1Cc1nc(-c2ccsc2)no1 (stereo unspecified)
Percent Effect (30.3 µM, […]): -0.3401% | Percent Effect (10 mM, 10 mM as filed; unlikely as a test dose): -39.38%

CC(C)N1CCO[C@@H]2CN(S(=O)(=O)c3cccs3)CC[C@@H]2C1.O=C(O)C(F)(F)F
Percent Effect (30.3 µM, […]): -39.91%

COc1ccc(OC)c(CN2CCc3nc4ccsc4c(=O)n3CC2)c1.Cl
Percent Effect (30.3 µM, […]): 12.93%

OC[C@@H]1CCCN1c1nccc(-c2c[nH]nc2-c2ccncc2)n1
Percent Effect (30.3 µM, […]): 21.87%

OC[C@H]1CCCN1c1nccc(-c2cncnc2C2CCCCC2)n1
Percent Effect (30.3 µM, […]): -14.29%

OC[C@H]1CCCN1c1nccc(-c2c[nH]nc2C2CCCCC2)n1
Percent Effect (30.3 µM, […]): 98.96%

CCc1noc(C(C)N(C)CC(=O)Nc2ccc(Br)cc2C)n1 (stereo unspecified)
Percent Effect (30 µM, 30.03 µM): -22.21%

COc1ncccc1CN1C[C@@H]2COC[C@]2(COCC(=O)N(C)C)C1.O=C(O)C(F)(F)F.O=C(O)C(F)(F)F
Percent Effect (30 µM, 30.03 µM): -7.446%

Clc1ccccc1C1(c2ccnc(C3CCCC3)n2)CCNCC1
Percent Effect (30 µM, 30.03 µM): 101.7%

Clc1ccccc1C1(c2ccnc(CC3CC3)n2)CCNCC1
Percent Effect (30 µM, 30.03 µM): 25.18%

CC(C)c1nccc(C2(c3ccccc3Cl)CCNCC2)n1
Percent Effect (30 µM, 30.03 µM): -6.514%

CC(C)(C)c1nccc(C2(c3ccccc3Cl)CCNCC2)n1
Percent Effect (30 µM, 30.03 µM): 98.68%

Clc1ccccc1C1(c2ccnc(C3CC3)n2)CCNCC1
Percent Effect (30 µM, 30.03 µM): -58.64%

Clc1ccccc1C1(c2ccnc(-c3ncccn3)n2)CCNCC1
Percent Effect (30 µM, 30.03 µM): 30.19%

CC1(C)CC(N(Cc2ccccc2)Cc2ncc[nH]2)CC(C)(C)N1.O=C(O)CC(O)(CC(=O)O)C(=O)O
Percent Effect (30.3 µM, […]): 10.45%

CCN1CCN(C)C2(CCN(Cc3ccsc3)CC2)C1=O.O=C(O)C(F)(F)F.O=C(O)C(F)(F)F
Percent Effect (30.3 µM, […]): -66.4%

O=C(O)C(F)(F)F.O=C1COC2(CCN(Cc3ccoc3)CC2)CN1
Percent Effect (30 µM, 30.03 µM): -33.82%

O=C(O)C(F)(F)F.O=C(c1cnccn1)N1CCCC2(CCN(c3ncccn3)C2)C1 (stereo unspecified)
Percent Effect (30 µM, 30.03 µM): -0.826%

CC(=O)N1CCN(S(=O)(=O)c2ccc(C)c(F)c2)CC1
Percent Effect (30 µM, 30.03 µM): 0.5413%

c1ccc2c(c1)CCN(c1nc(N3CCOCC3)c3nn[nH]c3n1)C2
Percent Effect (30.3 µM, […]): -17%

Cc1nc(CO[C@@H]2CN(Cc3ccsc3)[C@@H]3COC[C@@H]32)cs1.O=C(O)C(F)(F)F
Percent Effect (30 µM, 30.03 µM): -15.95%

CCOCCCC(=O)NCc1cn2cc(Br)ccc2n1
Percent Effect (30 µM, 30.03 µM): 54.92%

CCOCCOC(C)C(=O)NCc1cn2cc(Br)ccc2n1 (stereo unspecified)
Percent Effect (30 µM, 30.03 µM): 14.67%

CC(C)COCCC(=O)NCc1cn2cc(Br)ccc2n1
Percent Effect (30 µM, 30.03 µM): -7.155%

OC1(CNCCCN2CCCc3ccccc32)CNCCOC1 (stereo unspecified)
Percent Effect (30.3 µM, […]): 12.14%

OC1(CNCCCN2CCc3ccccc32)CCNC1 (stereo unspecified)
Percent Effect (30.3 µM, […]): 99.09%

OC1(CNCCN2CCCc3ccccc32)CCNC1 (stereo unspecified)
Percent Effect (30.3 µM, […]): 6.012%

Cl.O=C(CCn1c(C(F)(F)F)cc2cccnc21)N1CCOCC1
Percent Effect (30.3 µM, […]): -52.3%

CN(CCOc1cccc(F)c1)Cc1nc2c(cnn2C)c(=O)[nH]1
Percent Effect (30.3 µM, […]): -16.26%

Cc1cccc(NC(=O)c2csc(NCC(C)C)n2)n1
Percent Effect (30 µM, 30.03 µM): -6.262%

Cc1cc(O)c(OCC(=O)/N=c2\[nH]c(C)c(C)s2)cn1
Percent Effect (30 µM, 30.03 µM): -31.23%

Cc1cs/c(=N/C(=O)c2csc(NCC(C)C)n2)[nH]1
Percent Effect (30 µM, 30.03 µM): 86.34%

Cc1[nH]/c(=N\C(=O)c2csc(NCC(C)C)n2)sc1C
Percent Effect (30 µM, 30.03 µM): 99.84%

Cc1cnc(NC(=O)c2csc(NCC(C)C)n2)s1
Percent Effect (30 µM, 30.03 µM): 4.824%

CC(C)CNc1nc(C(=O)/N=c2\[nH]nc(C(C)(C)C)s2)cs1
Percent Effect (30 µM, 30.03 µM): -9.789%

O=C(O)C(F)(F)F.O=C(c1cscn1)N1CC[C@@H]2[C@@H]1CCN2C1CCOCC1
Percent Effect (30.3 µM, […]): -53.41%

O=C(O)C(F)(F)F.O=C(c1ccccn1)N1CCc2ncc(Cn3cccn3)n2CC1
Percent Effect (30.3 µM, […]): -7.142%

Cc1ccc(S(=O)(=O)N2C[C@H]3C[C@H](NC(=O)c4cnn(C)c4)[C@H]3C2)cc1
Percent Effect (30.3 µM, […]): -2.175%

COc1c(CNCc2cccc(Cn3ccnc3C)c2)c(C)nn1C.Cl
Percent Effect (30.3 µM, […]): -2.374% | Percent Effect (10 mM, 10 mM as filed; unlikely as a test dose): -46.4%

CC(C)c1nc2c(n1C)CCN(Cc1nc(-c3ccoc3)no1)C2
Percent Effect (30.3 µM, […]): -0.2084%

CC(C)c1nc2c(n1C)CCN(Cc1nc(-c3ccsc3)no1)C2
Percent Effect (30 µM, 30.03 µM): 59.36%

Cn1c(C2CC2)nc2c1CCN(Cc1nc(-c3ccsc3)no1)C2
Percent Effect (30.3 µM, […]): -7.992%

COc1ccc(CN(C)[C@@H]2COC[C@H]2c2ccc(F)cc2)c(OC)c1.O=C(O)CC(O)(CC(=O)O)C(=O)O
Percent Effect (30.3 µM, […]): 4.622%

Br.CCOc1ccc(N(CC(=O)c2ccccc2)C2=NCCCCC2)cc1
Percent Effect (30 µM, 30.03 µM): 25.81%

COc1ccccc1CN1C[C@@H]2CN(C(C)=O)CCO[C@@H]2C1.O=C(O)C(F)(F)F
Percent Effect (30.3 µM, […]): -77.53%

CN(Cc1nc(N2CCCC2)ncc1-c1ccncc1)C(=O)C(C)(C)C.Cl
Percent Effect (30.3 µM, […]): 34.69%

CN(C)C(=O)C1(Oc2ccc(Cl)cc2)CCNCC1
Percent Effect (30.3 µM, […]): -28.66%

Cc1ccc(OC2(C(=O)N(C)Cc3ccoc3)CCNCC2)cc1
Percent Effect (30.3 µM, […]): 91.09%

CN(Cc1ccoc1)C(=O)C1(Oc2ccc(Cl)cc2)CCNCC1
Percent Effect (30.3 µM, […]): 99.82%

CN(Cc1ccncn1)C(=O)C1(Oc2ccc(Cl)cc2)CCNCC1
Percent Effect (30.3 µM, […]): -35.89%

O=C(N[C@@H]1CCCNC1)C1(Oc2ccc(Cl)cc2)CCNCC1
Percent Effect (30 µM, 30.03 µM): -80.08%

Cc1ccc(OC2(C(=O)NC(C)Cc3ccncc3)CCNCC2)cc1 (stereo unspecified)
Percent Effect (30 µM, 30.03 µM): -4.697%

CC(C)CN1CCC2(CCN(Cc3ccsc3)CC2)C1=O
Percent Effect (30.3 µM, […]): 2.917%

CC(C)CNC(=O)N1CCC2(CC1)OC(C(N)=O)Cn1ccnc12.O=C(O)C(F)(F)F (stereo unspecified)
Percent Effect (30.3 µM, […]): -37.34%
